Measured values as given in PubChem BioAssay (NCI).
Where “and” joins values, the source holds several entries; their conditions need not be identical. Identical values can stand only once. Compounds without any hit were thinned out: in the full panel of roughly 83,000, 20% have a hit.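 Negative percent growth values reflect cell death: -40 means 40% of the cells present at the start died, and -100 means all died.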 Calls of active or inactive are those of the source. The calls were made as follows: active = growth percent below 10; inactive = the rest.

Assays:
Assay in all cases: NCI-60 one-dose screen, 48 h (100 = growth as untreated, 0 = no growth, -100 = all killed)
Conditions in all cases: 10 µM unless noted
[1] = system: MOLT-4 leukemia
[2] = system: SR leukemia
[3] = system: RPMI-8226 leukemia
[4] = system: OVCAR-8 ovarian
[5] = system: OVCAR-5 ovarian
[6] = system: OVCAR-4 ovarian
[7] = system: SK-OV-3 ovarian
[8] = system: IGROV1 ovarian
[9] = system: OVCAR-3 ovarian
[10] = system: HS 578T breast
[11] = system: NCI/ADR-RES ovarian
[12] = system: T-47D breast
[13] = system: BT-549 breast
[14] = system: MDA-MB-435 melanoma
[15] = system: SW-620 colon
[16] = system: MCF7 breast
[17] = system: HCT-116 colon
[18] = system: HCC-2998 colon
[19] = system: KM12 colon

Measured: growth

CN(C)c1ccc([N+](=O)[O-])c([N+](=O)[O-])c1
inactive: [1] 107% and 100% | [2] 78.3% | [3] 106% and 103% | [4] 104% and 96.3% | [5] 113% and 101% | [6] 101% | [7] 108% and 112% | [8] 112% and 107% | [9] 119% and 125% | [10] 96.4% and 103% | [11] 104% and 97.9% | [12] 105% and 97.2% | [13] 90.5% and 105% | [14] 99% and 97.1% | [15] 101% and 111% | [16] 83.6% and 91% | [17] 98.2% and 102% | [18] 96.6% and 107% | [19] 109% and 112%

COC(=O)C12C3C4C1C1C2C3C41NC(=O)c1csc([C@@H](C[C@H](C(C)C)N(C)C(=O)[C@@H](NC(=O)[C@H]2CCCCN2C)C2CC2)OC(C)=O)n1 (stereo not given in full)
inactive: [1] 19.2% | [2] 19.1% | [3] 21.7% | [4] 18.9% | [5] 31.6% | [6] 49.9% | [8] 32.7% | [10] 28.1% | [11] 40.7% | [12] 61.4% | [15] 26.1% | [16] 18.8%
active: [7] 7.71% | [9] -4.31% | [13] -17.2% | [14] -29.7% | [17] 2.94% | [19] 5.25%

CC(C)CCC1C(=O)NC(=O)NC1=O
inactive: [1] 99.1% | [2] 93.5% | [3] 113% | [4] 98.4% | [5] 107% | [6] 99.2% | [7] 88.2% | [8] 96% | [9] 101% | [10] 96.6% | [11] 105% | [12] 78.6% | [13] 100% | [14] 99.7% | [15] 91.8% | [16] 88.8% | [17] 98.1% | [18] 107% | [19] 98.5%

Nc1ccc(P(=O)(O)O)cc1
inactive: [1] 110% and 112% | [2] 108% and 115% | [3] 97.8% and 104% | [4] 101% and 98.4% | [5] 97.6% and 99.8% | [6] 90.7% | [7] 104% and 108% | [8] 97.9% and 111% | [9] 107% and 110% | [10] 110% | [11] 93.1% and 102% | [12] 101% | [13] 115% and 98.3% | [14] 107% and 105% | [15] 103% and 106% | [16] 103% and 89.1% | [17] 112% and 103% | [18] 100% and 96% | [19] 109% and 99.6%

C[C@@]12CCCc3coc(c31)C(=O)c1cc3c(cc12)C(=O)C1=C(NCCS1(=O)=O)C3=O
active: [1] -31.5% | [2] -13.3% | [3] -30.4% | [4] -13.1% | [5] -28.3% | [6] -89.3% | [7] -12.6% | [8] -23.9% | [9] -47.2% | [10] -12.3% | [12] -45.9% | [13] -51.7% | [14] -83.5% | [15] -43.8% | [16] -54.1% | [17] -16.5% | [19] 4.16%
inactive: [11] 81.5%

CSc1cc(/C=C(\C)[C@@H]2C[C@@H]3O[C@]3(C)CCC[C@H](C)[C@H](O)[C@@H](C)C(=O)C(C)(C)[C@@H](O)CC(=O)O2)n(CCNC(=O)OC(C)(C)C)n1
inactive: [1] 42.7% | [2] 37.7% | [3] 29.7% | [4] 55.5% | [5] 59.8% | [6] 82.4% | [7] 79.9% | [8] 54.4% | [9] 28.8% | [10] 75.5% | [11] 40.4% | [12] 66.2% | [13] 71.4% | [15] 31.3% | [16] 33.3% | [18] 54.7% | [19] 23.1%
active: [14] -19.8%

CCC1(NC(=O)c2cc(F)c(F)c(F)c2F)C(=O)NC(=O)N(C(C)C)C1=O (stereo not given)
active: [2] -18.6% | [8] -56.8% | [18] -55.8%
inactive: [1] 55% | [3] 107% | [4] 79.4% | [5] 109% | [6] 84.6% | [7] 150% | [9] 138% | [10] 28.3% | [11] 105% | [12] 214% | [13] 72.9% | [14] 59.8% | [15] 62.7% | [16] 96.4% | [17] 99% | [19] 139%
